Shown are actives, neighbours in structure and some others; about 12% of the full set was active somewhere.
L3MBTL1 inh – L3MBTL1 (human) inhibition; Q9Y468; AlphaScreen L3MBTL1–H3K9me1 peptide binding; Potency, µM (highest dose often 57.1 µM), without a hit: at the highest dose activity, negative = inhibition, usual class: inhibitors; actives 0.66% (n = 230,000); further: on the % scale 0 is the no-effect control and ±100 the full control effect; nearly all actives have a fitted effect of over 60% in size
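AlphaScreen proximity signal between nickel-chelate acceptor and streptavidin donor beads (final 10 ug/mL) reports binding of 50 nM L3MBTL1 to 75 nM biotin-H3 K9me1 peptide; complex incubated with compounds 30 min at room temperature; cefsulodin titration as control.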
G9a inh – blocks human histone lysine methyltransferase G9a. Q96KQ7. Potency, µM (titrated, usually from 102 µM), without a hit: at the highest dose activity, negative = inhibition, hits mostly inhibitors. G9a H3K9 monomethylation, AlphaScreen, 2 h. actives 8.8% (n = 350,000); further: on the % scale 0 is the no-effect control and ±100 the full control effect; nearly all actives have a fitted effect of over 75% in size
Target sequence (Q96KQ7 913-1193 limits assumed): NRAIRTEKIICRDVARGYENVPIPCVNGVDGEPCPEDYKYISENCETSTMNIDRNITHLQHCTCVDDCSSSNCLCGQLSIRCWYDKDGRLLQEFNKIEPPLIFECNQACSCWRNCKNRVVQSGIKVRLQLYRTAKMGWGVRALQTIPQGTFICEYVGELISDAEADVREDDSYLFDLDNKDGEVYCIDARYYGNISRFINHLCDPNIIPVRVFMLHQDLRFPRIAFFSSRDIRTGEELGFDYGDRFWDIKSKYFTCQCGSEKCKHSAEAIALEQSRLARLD
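G9a (20 nM) was preincubated 15 min with compound, then reacted 2 h at room temperature with 500 nM biotin-H3K9 peptide and 20 µM SAM. Monomethyl-H3K9 detected by AlphaScreen using anti-H3K9me1 antibody.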
JMJD2A Tudor inh – JMJD2A Tudor domain (human) inhibition. O75164. AlphaScreen JMJD2A-Tudor / H3K4me3 peptide binding. Potency, µM (highest dose often 114 µM), without a hit: at the top dose activity change, negative = inhibition, actives largely listed as inhibitors. actives 4.4% (n = 390,000). AID 504339; further: on the % scale 0 is the no-effect control and ±100 the full control effect; nearly all actives have a fitted effect of over 50% in size
HP1b binding inh – HP1-beta chromodomain-methylated histone interaction inhibition; P83916; AlphaScreen HP1-beta / biotin-H3K9me3 peptide binding; actives 0.56% (n = 390,000); Potency, µM (titrated, usually from 114 µM), for the others: at the top dose activity change, negative = inhibition, actives largely listed as inhibitors; further: nearly all actives have a fitted effect of over 70% in size
Target sequence (P83916 whole entry, looked up): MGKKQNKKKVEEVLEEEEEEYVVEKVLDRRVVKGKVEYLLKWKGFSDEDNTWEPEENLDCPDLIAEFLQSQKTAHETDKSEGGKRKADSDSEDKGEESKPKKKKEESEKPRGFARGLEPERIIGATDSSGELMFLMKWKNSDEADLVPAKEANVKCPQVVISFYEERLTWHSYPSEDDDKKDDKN
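HP1-beta protein (50 nM final) preincubated 30 min at room temperature with biotinylated H3(1-18)K9me3 peptide (50 nM) in PBS pH 7.4, 0.01% Tween-20, then compound added for 30 min. AlphaScreen streptavidin donor/nickel chelate acceptor beads (10 ug/mL final), 30 min dark, luminescence read.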
BAZ2B inh – blocks human BAZ2B. actives 4.4% (n = 360,000). Potency, µM (top dose mostly 114 µM), without a hit: at the highest dose activity change, negative = inhibition, most hits filed as inhibitors. AID 504333. AlphaScreen BAZ2B-H3K14Ac peptide displacement. Q9UIF8; further: on the % scale 0 is the no-effect control and ±100 the full control effect; nearly all actives have a fitted effect of over 60% in size
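AlphaScreen luminescence quantifies BAZ2B engagement of H3K14Ac peptide; the protein and biotinylated peptide are both at 50 nM final, buffer PBS pH 7.4 with 0.01% Tween-20, all steps at room temperature.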
Sfp inh – Sfp phosphopantetheinyl transferase inhibition; Q9F4F7; Biochemical Sfp PPTase activity, qHTS; Potency, µM, without a hit: largest response in the series, negative = inhibition, most hits filed as inhibitors; actives 3.5% (n = 310,000); AID 1490;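 further: the enzyme is Sfp with the accession as filed and its product quenches rhodamine fluorescence; 0% = enzyme reaction without inhibitor and -100% = no enzyme wells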
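Fluorescence-quenching assay with 15 nM Sfp, 5 uM rhodamine-CoA and 12.5 uM BHQ-2-labelled ybbR peptide in pH 7.6 Hepes/MgCl2 buffer. Enzyme was pre-incubated with compound for 15 min at room temperature. Rate was taken from the 30-min fluorescence change (525/598 nm).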
Starred values were filed as active, the others as inactive; [ ] = remark or other dose. The call rests on the fitted dose curve; in most records, active means well fitted curve in the direction sought with a large enough effect; inconclusive means small, poorly fitted or top-dose-only effect, or another doubt; inactive means no such curve, though single readings can be large; an effect the other way counts as inactive or inconclusive. Potency means the concentration at half of the fitted maximal effect.

For CC(Sc1ccc2nnc(-c3ccc(F)cc3)n2n1)C(=O)O (stereo not given) the results were L3MBTL1 inh 5%, G9a inh 3.5µM*, JMJD2A Tudor inh inconclusive, HP1b binding inh -16%, BAZ2B inh -11% and Sfp inh -2%.
Screening O=C(NN=Cc1c(O)ccc2ccccc12)c1ccncc1 returned JMJD2A Tudor inh 79µM* and HP1b binding inh 24%.
`O=C(Cc1ccc(F)cc1)Nc1ccc(S(=O)(=O)N2CCCC2)cc1` gave L3MBTL1 inh -6%, G9a inh 50µM*, JMJD2A Tudor inh -4%, HP1b binding inh 17% and BAZ2B inh 7%.
`COc1ccc(-n2c(CNC(=O)COc3ccccc3)n[nH]c2=S)cc1` gave G9a inh inconclusive, JMJD2A Tudor inh 11µM*, HP1b binding inh 37%, BAZ2B inh -18% and Sfp inh 6%.
Screening Cc1ccc2c(c1)nnn2C1CCN(CC(=O)c2ccc(Cl)cc2)CC1 returned L3MBTL1 inh 9%, G9a inh 45µM*, JMJD2A Tudor inh -15%, HP1b binding inh 13%, BAZ2B inh -19% and Sfp inh 6%.
For Cn1c(O)c(N=Nc2ccccc2)c2ccccc21 the results were G9a inh 22µM*, JMJD2A Tudor inh -11%, HP1b binding inh 1%, BAZ2B inh -8% and Sfp inh 50µM*.
`Cc1ccccc1-c1nc(CS(=O)(=O)CC(=O)NCc2cccc(Cl)c2)c(C)o1` gave G9a inh 2%[59 µM], JMJD2A Tudor inh -21%, HP1b binding inh 26% and BAZ2B inh -12%.
NCCCC[C@H](NC(=O)[C@H](CS)NC(=O)[C@@H](N)Cc1cnc[nH]1)C(=O)N[C@@H](Cc1ccccc1)C(=O)N[C@@H](Cc1c[nH]c2ccccc12)C(=O)N[C@@H](Cc1c[nH]c2ccccc12)C(=O)O was read as Sfp inh 14%.
For CS(=O)(=O)N1CCN(c2nc(-c3cccs3)nc3ccccc23)CC1 the results were JMJD2A Tudor inh -12% and HP1b binding inh 43%.
`Cc1ccc(C)c(S(=O)(=O)c2nnn3c2nc(N2CCCCC2)c2sccc23)c1` gave G9a inh -5%[59 µM], JMJD2A Tudor inh -8%, HP1b binding inh 39% and BAZ2B inh -13%.
Screening Cc1ccc(C)c(N2CCN(CCCNC(=O)C3COc4ccccc4C3)CC2)c1 (stereo not given) returned G9a inh 12%[59 µM], JMJD2A Tudor inh -32%, HP1b binding inh 11%[57 µM] and BAZ2B inh -27%.
`CCOC(=O)c1ccc(-n2c(CCC(=O)O)ccc2-c2ccc(F)cc2)cc1` gave G9a inh 45µM*, JMJD2A Tudor inh -35%, HP1b binding inh 2%, BAZ2B inh -36% and Sfp inh -2%.
Screening CC1CCC(C(C)C)C(OCC(O)C[N+]2(C)CCCCC2)C1 (stereo not given) returned L3MBTL1 inh 3%, G9a inh 50µM*, JMJD2A Tudor inh -11%, HP1b binding inh inconclusive, BAZ2B inh -29% and Sfp inh -4%.
`Oc1cc2ccccc2cc1-c1n[nH]c(=S)n1Cc1ccco1` gave L3MBTL1 inh -30%, G9a inh 1.6µM*, JMJD2A Tudor inh inconclusive, HP1b binding inh -8%, BAZ2B inh inconclusive and Sfp inh 22µM*.
NNc1nc2c(F)cc(F)cc2s1 was read as L3MBTL1 inh -19%, G9a inh inconclusive, JMJD2A Tudor inh 79µM*, HP1b binding inh -59%, BAZ2B inh 50µM* and Sfp inh -20%.
CC(CNC(=O)C1CCN(C(=O)c2cc3sccc3n2C)CC1)c1ccccc1 (stereo not given) was read as G9a inh -8%[59 µM], JMJD2A Tudor inh -5%, HP1b binding inh 14% and BAZ2B inh -17%.
Screening CCc1ccc(NC(=O)c2sc(-n3nc(C)c(Cc4ccc(OC)cc4)c3C)nc2C)cc1 returned G9a inh -16%[59 µM], JMJD2A Tudor inh 9%, HP1b binding inh 21% and BAZ2B inh inconclusive.
Screening CCOc1ccc(CCN2C(=O)C(=O)N([C@H](CCCN(C)Cc3ccccc3)CNCc3ccccc3)C[C@@H]2C(C)C)cc1 returned G9a inh -21%[59 µM], BAZ2B inh inconclusive and Sfp inh -3%.
CC1=C(C(N)=O)C(c2ccc(C(C)C)cc2)n2nc(SCc3ccccc3)nc2N1 (stereo not given) was read as G9a inh -2%[59 µM], JMJD2A Tudor inh -5%, HP1b binding inh 33% and BAZ2B inh -11%.
For O=C(NC(=S)NC1CCCc2ccccc21)c1ccc(F)cc1 (stereo not given) the results were G9a inh -22%, JMJD2A Tudor inh 79µM*, HP1b binding inh -12%, BAZ2B inh inconclusive and Sfp inh -5%.
For COC(=O)C(C)Sc1ccc2nnc(-c3ccccc3)n2n1 (stereo not given) the results were G9a inh inconclusive, JMJD2A Tudor inh -9%, HP1b binding inh 25% and Sfp inh 10%.
Cc1ccc(CNC(=O)Cn2ccn(-c3ccc(F)cc3)c(=O)c2=O)cc1 was read as G9a inh -1%[59 µM], JMJD2A Tudor inh -8%, HP1b binding inh 12% and BAZ2B inh -11%.
Screening N#Cc1ccc(CSc2nnc(Nc3ccccc3)s2)cc1 returned L3MBTL1 inh -3%, G9a inh 11%[59 µM], JMJD2A Tudor inh -11%, HP1b binding inh 23%, BAZ2B inh 4% and Sfp inh -9%.
`COc1ccc(OCC(O)CN2CCN(CC(O)COc3ccc(OC)cc3)CC2)cc1` (stereo not given) gave L3MBTL1 inh 0%, G9a inh -11%, JMJD2A Tudor inh -17%, HP1b binding inh 16%, BAZ2B inh -5% and Sfp inh 9%.
COc1cc(-c2n[nH]c(=S)n2-c2ccc(Br)cc2)cc(OC)c1OC was read as L3MBTL1 inh 2%, JMJD2A Tudor inh 50µM*, HP1b binding inh 15%, BAZ2B inh -1% and Sfp inh -3%.
`Cc1nc(N2CCN(C(=O)c3ccco3)CC2)c(C#N)c2c1CCCC2` gave G9a inh 7%, JMJD2A Tudor inh -14%, HP1b binding inh 14%, BAZ2B inh -17%[57.1 µM] and Sfp inh -11%.
Cc1ccccc1OCC(=O)Nc1cc(-c2cccc(Br)c2)nn1-c1ccccc1 was read as G9a inh -3%[59 µM], JMJD2A Tudor inh -4%, HP1b binding inh 30%[57 µM] and BAZ2B inh 0%.

Screens deposited in PubChem by National Center for Advancing Translational Sciences (NCATS).
